This is a sample that favours compounds with a hit; in the whole collection about 0.83% have one here.
Hsp70 act – Hsp70 transcriptional activators, primary screen, cell-based, HeLa, Hsp70 promoter luciferase, luminescence, 10 µM | 200,000 compounds, 0.04% hits | HeLa Hsp70 promoter luciferase reporter; scaled: vehicle 0, proteasome-inhibitor control 100% | AID 1203, 2008 | activation, % at 10 µM;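 active = activation above the mean across all tested compounds plus 3 SD, cutoff set per campaign, cut at about 5.5% in these data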;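 also: 100% = MG132 at 30 µM as the positive control and 0% = DMSO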
S1P4 ag – S1P4 receptor agonists, primary screen, cell-based; Sphingosine 1-phosphate receptor 4 (Homo sapiens), O95977; S1P4-expressing cell line, agonist reporter assay; activation, % at 4.98 µM; 220,000 compounds, 0.35% hits; in the data active = activation above about 11%;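 also: 0% = DMSO vehicle and 100% = reference agonist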
S1P3 antag-1 – S1P3 receptor antagonists, primary screen, cell-based. Sphingosine 1-phosphate receptor 3 (Homo sapiens), Q99500. CHO S1P3 NFAT-BLA reporter, FRET fluorescence, antagonist mode. inhibition, % at 4.98 µM. 170,000 compounds, 0.27% hits. AID 485, 2006;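 active = inhibition above the plate cutoff, the mean inhibition of test wells on that plate plus 3 SD, cut at about 28% in these data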;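 also: cells challenged with S1P at its EC80 of 0.8 µM; blue over green emission ratio from cleaved BLA substrate after 4 h stimulation; 0% = S1P-stimulated wells and 100% = unstimulated DMSO-only wells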
Target sequence (Q99500 whole entry, looked up): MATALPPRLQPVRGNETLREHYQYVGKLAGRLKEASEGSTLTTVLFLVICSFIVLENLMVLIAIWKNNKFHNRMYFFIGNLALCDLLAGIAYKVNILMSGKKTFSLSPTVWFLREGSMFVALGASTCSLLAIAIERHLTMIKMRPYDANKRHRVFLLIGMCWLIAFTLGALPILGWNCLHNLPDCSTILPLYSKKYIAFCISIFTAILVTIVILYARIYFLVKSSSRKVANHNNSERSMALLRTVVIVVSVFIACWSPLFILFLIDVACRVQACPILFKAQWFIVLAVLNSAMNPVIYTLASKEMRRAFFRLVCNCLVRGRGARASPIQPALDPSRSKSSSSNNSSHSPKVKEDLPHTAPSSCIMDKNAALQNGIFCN
S1P4 antagonist – S1P4 receptor antagonists, primary screen, cell-based. Sphingosine 1-phosphate receptor 4 (Homo sapiens), O95977. S1P4-expressing cells, antagonist mode, reporter read-out. inhibition, % at 4.98 µM. 220,000 compounds, 0.26% hits. AID 1510, 2009; in the data active = inhibition above about 29%;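 also: 0% = wells stimulated with agonist and 100% = vehicle wells without agonist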
Pf gamet viab – late stage P. falciparum gametocyte viability inhibitors, primary screen, ATP luminescence, HTS; P. falciparum stage V gametocytes, 24 h; 150,000 compounds, 0.065% hits; inhibition, % at 10.9 µM;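 active = inhibition above the mean plus 3 SD of compounds within the control limits, set per campaign, cut at about 38% in these data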;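 also: 0% = DMSO wells and 100% = medium only without gametocytes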
S1P3 antag-2 – S1P3 receptor antagonists, retest, confirmation, cell-based. shares compounds with S1P3 antag-1. CHO S1P3 NFAT-BLA reporter, FRET, antagonist mode. inhibition, % at 4.98 µM. 240 compounds, 30% hits. AID 1429, 2008;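 active = inhibition above the hit threshold that was computed for the earlier primary screen, cut at about 30% in these data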;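 also: 0% = S1P-stimulated wells and 100% = unstimulated DMSO-only wells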
Starred values were filed as active, the others as inactive; x = not tested or not shown.

SMILES	Hsp70 act	S1P4 ag	S1P3 antag-1	S1P4 antagonist	Pf gamet viab	S1P3 antag-2
O=C(Cc1nc2ccccc2[nH]1)N/N=C/c1ccccc1	0	7	2	-17	-27	x
Cc1cc(C)c(C)c(S(=O)(=O)N2CCN(C(=O)CCC(=O)N3CCOCC3)CC2)c1C	x	0	31*	-4	-15	-10
Fc1ccc(-c2n[nH]c(=S)c3ccccc23)cc1	0	1	65*	0	-6	-14
O=C(N/N=C\C=C\c1ccco1)C1COc2ccccc2O1 (configuration not stated)	x	-1	28*	-4	15	-9
CC(=O)Nc1nc(SCC(=O)NCc2ccc(F)cc2)[nH]c(=O)c1NC(=O)c1cccs1	0	-2	-23	-6	10	x
O=C(OC(C(=O)Nc1cccc(C(F)(F)F)c1)c1ccccc1)C1CCCCC1 (configuration not stated)	0	-1	37*	4	x	30*
CN(Cc1ccccc1)CC(O)COc1ccc(CNCCc2cccnc2)cc1 (configuration not stated)	0	-1	31*	-8	20	-14
O=C(c1ccco1)N1CCN(S(=O)(=O)/C=C/c2ccccc2)CC1	0	1	30*	-22	-17	-18
CCOc1ccc(C(=O)c2cc([N+](=O)[O-])ccc2N2CCOCC2)cc1	0	-1	33*	23	-3	19
COc1cc2c3nnc(-c4ccc(F)cc4)c-3cn(Cc3ccc(F)cc3)c2cc1OC	0	1	x	3	x	x
CC(=O)CCC(=O)OCC(=O)Nc1ccc(SC(F)F)cc1	0	-3	43*	20	-12	-10
O=C(CSc1nnc(NC(=O)Cc2ccc(F)cc2)s1)NCc1ccco1	0	0	-16	4	22	x
O=C(c1nnsc1S(=O)(=O)c1ccc(Cl)cc1)N1CCOCC1	0	-2	4	14	x	x
CCC(O)C1CCN(C(=O)c2cc(COc3ccc4ncccc4c3)on2)CC1 (configuration not stated)	0	-2	33*	2	-17	8
O=C(c1ccc(F)cc1)C(CCCCCC(CN1CCOCC1)C(=O)c1ccc(F)cc1)CN1CCOCC1 (configuration not stated)	0	2	x	-8	x	x
COc1cc(/C=N/Nc2nc(N3CCCCC3)nc(N3CCCCC3)n2)ccc1OC(=O)c1ccco1	0	0	-4	1	x	x
Cc1onc(-c2ccccc2Cl)c1NC(=O)NCc1cccs1	x	0	5	8	-22	x
Oc1ccc(Cc2ccc(Cl)cc2)c(O)c1	x	2	-4	2	x	x
C=CC[n+]1ccc(/C=C2\C=Cc3cc(C)ccc3N2CC)c2ccccc21	0	-2	30*	-8	x	39*
CSc1ccccc1C(=O)NCCOc1cccc(C)c1	0	0	39*	-7	12	-5
Cc1ccc(NC(=O)C(OC(=O)c2ccc(F)cc2)c2ccccc2)cc1Cl (configuration not stated)	0	-1	36*	-4	x	55*
CCCC(=O)N1N=C(c2ccccc2)CC1c1cn(C)c2ccccc12 (configuration not stated)	-1	0	7	-19	0	x
CCN1C[C@@H]2[C@@H]3C(=O)N(Cc4ccccc4)C(=O)[C@@H]3[C@](CC)(C1=O)N2C(=O)c1ccc(Cl)cc1	x	x	x	x	-13	x
CCOC(=O)C1ON2CCCCC2C1(O)C(F)(F)F (configuration not stated)	0	2	-24	-13	-32	x
O=C(Nc1ccc(OC(F)F)c(Cl)c1)C(c1ccccc1)c1ccccc1	0	-2	50*	6	x	59*
SMILES	Hsp70 act	S1P4 ag	S1P3 antag-1	S1P4 antagonist	Pf gamet viab	S1P3 antag-2
CC1=[N+](C)c2c(ccc3cccnc23)C1(C)C	0	0	29*	-39	-18	15
CCC(C)NC(=O)Cc1c(OC)ccc2cc(Br)ccc12 (configuration not stated)	0	2	33*	-8	-3	-1
Cc1sc2ncnc(NCC3COc4ccccc4O3)c2c1C (configuration not stated)	0	-3	32*	-16	-4	33*
CCC(=O)Nc1ccc(C(=O)n2nc(C)cc2C)cc1	0	0	-25	1	3	x
CC(C)C(NC(=O)c1ccc(C(C)(C)C)cc1)C(=O)NCC(c1ccccc1)N(C)C (configuration not stated)	x	2	12	-19	-13	x
O=C(N/N=C/c1ccc(O)cc1)Nc1cccc2nsnc12	0	-1	31*	-14	-26	4
O=C(Nc1nc2ccccc2s1)c1cc(-c2ccco2)nc2ccccc12	0	1	-2	-4	19	x
C/C(Cn1nnc2ccccc21)=N\NC(=O)c1cccc(Br)c1	0	-2	29*	-11	x	-6
O=C(CN1CCCC1=O)NC1C2CC3CC(C2)CC1C3 (configuration not stated)	0	0	-12	-15	12	x
CC(=O)c1cccc(NC(=O)Cc2cccs2)c1	0	2	12	-16	x	x
COc1ccc(Nc2nnc(C)c(=O)[nH]2)c(OC)c1	x	0	4	-14	0	x
CCCc1cc(=O)[nH]c(SCC(=O)c2cc(C)n(CC(F)(F)F)c2C)n1	0	0	-10	0	10	x
O=C(c1ccc(Oc2cc(Cl)cc(Cl)c2)o1)N1CCCCC1	x	1	1	8	-12	x
COc1ccc(C(=O)N2CCOC2CNC(=O)C(=O)NCc2ccco2)cc1 (configuration not stated)	0	1	-2	-5	x	x
CC(C)CC(O)C1CCN(C(=O)CCc2nnc(-c3ccccc3)o2)CC1 (configuration not stated)	0	0	-11	-10	15	x
COc1ccc(-n2c(SCC(N)=O)nc3sc4c(c3c2=O)CCC4)cc1	0	3	6	13	-16	x
Cc1cc(Nc2cccc(Cl)c2)nc(NCc2ccccc2)n1	0	1	32*	-27	-6	10
OC(CN1CCOCC1)c1ccc(F)cc1 (configuration not stated)	0	0	37*	-3	6	-10
Cc1cccc(OCC(=O)Nc2ccc3c(c2)nc(CN2CCCCC2)n3C)c1	x	-1	30*	-17	-25	-11
CCOC(=O)c1ccc(Oc2cn[nH]c2-c2ccc(O)cc2O)cc1	x	1	29*	2	-20	-16
CC(=O)c1cccc(NC(=O)NNC(=O)CCC(=O)Nc2ccc(C)c(C)c2)c1	0	2	-7	-5	x	x
O=C(CN1CCN(Cc2ccccc2)CC1)NCCNc1ccc([N+](=O)[O-])cn1	0	0	51*	-1	x	-18
CC(C)OC(=O)/C(=C\c1cccc2ccccc12)NC(=O)c1ccccc1	0	1	37*	12	-9	24
